Measurements from PubChem BioAssay (NCATS).
Results filed as inconclusive are left out. Active and inactive are the calls of the source. Unless noted, calls come from the whole dose curve; as a rule, active = well fitted curve in the direction sought with a large enough effect; inconclusive = small, poorly fitted or top-dose-only effect, or another doubt; inactive = no such curve, though single readings can be large; an effect the other way counts as inactive or inconclusive.

Experiments:
[1] = Cell Viability - BJ (AID 421; calls by dose curve;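 note: potency is the fitted concentration of half-maximal effect; cells exposed to compound for 40 hours at 37 °C before readout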); details: BJ fibroblast viability, qHTS
Method in brief: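 Normal human BJ foreskin fibroblasts, 1500/well in complete medium, treated 40 hr at 37 °C. Cellular ATP by CellTiter-Glo luminescence; normalized to DMSO and 100 uM tamoxifen, AC50 from Hill fit.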

[2] = Cell Viability - Jurkat (AID 426;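 active = dose-dependent loss of cell ATP signal giving a full or clear fitted curve, ranked by lower potency value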; note: potency is the fitted concentration of half-maximal effect); details: qHTS
Method in brief: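 Cytotoxicity taken as drop in cellular ATP (CellTiter-Glo luminescence, 20 min room temperature) after 40 hr, 37C treatment of 5000 Jurkat Clone E6-1 cells per well; concentration-response fitted with Hill equation for AC50.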

[3] = Cell Viability - Hek293 (AID 427;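 active = compounds whose dose-response curve shows a full or clear partial loss of cell viability, called from curve shape rather than a numeric limit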;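 note: potency is the fitted concentration of half-maximal effect; cells exposed to compound for 40 hours at 37 °C before reading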); details: qHTS
Method in brief: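 HEK293 cells in complete medium were exposed to compound for 40 hr at 37 °C, then cellular ATP was read by CellTiter-Glo luminescence. Data were normalized to DMSO (basal) and 100 uM tamoxifen (100% inhibition), and AC50 came from Hill fits.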

[4] = Cell Viability - HepG2 (AID 433; calls by dose curve;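 note: potency is the fitted concentration of half-maximal effect; potency for ATP loss meaning cytotoxicity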); details: qHTS
Method in brief: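 HepG2 hepatocellular carcinoma cells (1500/well) were treated with compounds for 40 h at 37 °C in complete medium; intracellular ATP was read by CellTiter-Glo luminescence. Data were normalized to DMSO and 100 uM tamoxifen, and AC50 came from Hill fits.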

[5] = Cell Viability - MRC5 (AID 434; calls by dose curve;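 note: potency is the fitted concentration of half-maximal effect; potency reflects cytotoxicity seen as loss of intracellular ATP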); details: MRC5 lung fibroblast viability, qHTS
Method in brief: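 Decrease in intracellular ATP, quantified by luciferase light output, reflects compound toxicity toward MRC5 cells exposed for 40 hr in complete culture medium. Concentration-response curves, scaled between DMSO and 100 uM tamoxifen, gave AC50 values.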

[6] = Cell Viability - SK-N-SH (AID 435; calls by dose curve; note: potency is the fitted concentration of half-maximal effect); details: SK-N-SH neuroblastoma cell viability qHTS
Method in brief: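 SK-N-SH human neuroblastoma cells (1500/well) were exposed to compounds in complete medium for 40 h at 37 °C, and intracellular ATP was then measured by CellTiter-Glo luminescence. AC50 was taken from Hill fits, normalized to DMSO and 100 uM tamoxifen.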

[7] = target: Mitogen-activated protein kinase 10 (Mus musculus) (UniProt Q61831); test: JNK3 AlphaScreen Assay (AID 530; active = well fitted curve in either direction with a large enough effect, not every such curve was filed as active;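 note: kinase came from lysate of stimulated human HepG2 cells; signal reports phosphorylation of biotinylated GST-cJun 1-79 at Ser73 with 10 µM ATP; % is set by controls: 0 for no effect and ±100 for the full control effect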)
Method in brief: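 Phosphorylation of biotinylated GST-cJun(1-79) at Ser73 is measured by AlphaScreen proximity luminescence. Enzyme is JNK3 in HepG2 lysates activated with interleukin-1beta and tumor necrosis factor alpha; ATP is 10 uM final.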

[8] = Cell Viability - N2a (AID 540); details: N2a mouse neuroblastoma cell viability; activity change, negative = cytotoxicity: at 92.2 µM (top of the series);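 note: plate controls were DMSO alone for no effect and tamoxifen control for full effect; nearly all actives have a fitted effect of over 45% in size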
Method in brief: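 CellTiter-Glo ATP luminescence, read 20 min after reagent at room temperature, reported viability following 40 h compound treatment at 37 °C. N2a mouse neuroblastoma cells seeded 1500/well; Hill equation gave AC50.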

[9] = Cell Viability - NIH 3T3 (AID 541); details: NIH 3T3 cell viability, qHTS; activity change, negative = cytotoxicity: at 92.2 µM (top of the series);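 note: plate controls were DMSO alone for no effect and tamoxifen positive control for full effect; nearly all actives have a fitted effect of over 25% in size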
Method in brief: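 Intracellular ATP (CellTiter-Glo luminescence, 20 min at room temperature) measured after 40 hr compound exposure at 37 °C of 1000 NIH 3T3 mouse fibroblasts/well in complete medium; AC50 derived by Hill-equation modelling of qHTS concentration-response curves.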

[10] = Cell Viability - HUV-EC-C (AID 542); note: % is set by controls: 0 for no effect and ±100 for the full control effect; nearly all actives have a fitted effect of over 35% in size
Method in brief: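 CellTiter-Glo luminescence measured ATP loss in HUV-EC-C cells (1000/well) after 40 hr compound exposure at 37 °C, in complete culture medium. Concentration-response data were Hill-fitted to give AC50.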

[11] = Cell Viability - H-4-II-E (AID 543); note: % is set by controls: 0 for no effect and ±100 for the full control effect; nearly all actives have a fitted effect of over 35% in size
Method in brief: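 CellTiter-Glo luminescence (intracellular ATP) measured after 40 h compound exposure at 37 °C in H-4-II-E rat hepatoma cells seeded at 1500/well. Values are AC50s fitted with the standard Hill equation.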

[12] = Cell Viability - SH-SY5Y (AID 544); note: nearly all actives have a fitted effect of over 55% in size
Method in brief: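 Cytotoxicity measured via ATP-dependent luciferase luminescence (CellTiter-Glo) following 40 h, 37 °C exposure of 1500 SH-SY5Y cells per well. Concentration-response data were fitted with the standard Hill equation to give AC50.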

[13] = Cell Viability - Renal Proximal Tubule (AID 545); details: renal proximal tubule cells viability, primary cells of rat origin; at 91.7 µM (top of the series); note: nearly all actives have a fitted effect of over 40% in size
Method in brief: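 Primary rat renal proximal tubule cells (1000/well) were treated with compounds for 40 hr at 37 °C in complete medium. Intracellular ATP was measured by CellTiter-Glo luminescence, and AC50 values came from Hill-equation fits of concentration-response data.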

[14] = Cell Viability - Mesenchymal (AID 546); details: mesenchymal cells viability, qHTS; activity change, negative = cytotoxicity: at 91.7 µM (top of the series);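 note: cells exposed to compound for 40 hours before reading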
Method in brief: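 In this qHTS cytotoxicity format, glomerulus-derived human mesenchymal kidney cells received compound for 40 hr, then luciferase-based ATP quantitation. Concentration-response data were fitted with the Hill equation.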

[15] = Cellular Toxicity (caspase-3) Jurkat (AID 655); details: Jurkat caspase-3 activation, luminescence, DMSO = 0%, tamoxifen = 100%; at 92.2 µM (top of the series);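 note: cells exposed to compound for 16 h at 37 °C before reading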
Method in brief: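 Jurkat cells (5000/well) in complete medium were treated with compounds for 16 hr at 37 °C, then Caspase-Glo 3/7 luminescence was read after 20 min at room temperature. Data normalized to DMSO (basal) and 100 uM tamoxifen (100%); AC50 from Hill fit.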

[16] = Cellular Toxicity (caspase-3) BJ (AID 658);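 note: cells exposed to compound for 16 hours; 0% = DMSO basal and 100% = 10 µM staurosporine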
Method in brief: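 Plated BJ cells (1000/well) rested 5 hr, received compound for 16 hr at 37 °C, then Caspase-Glo 3/7 reagent for 1 hr at room temperature before luminescence reading.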

[17] = Cellular Toxicity (caspase-3) MRC-5 (AID 659);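 note: cells exposed to compound for 16 h at 37 °C; 0% = DMSO basal and 100% = 10 µM staurosporine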
Method in brief: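 Apoptosis readout in MRC-5 cells: luciferase light generated after caspase 3/7 cleaves a peptide-aminoluciferin substrate, measured post 16 hr compound incubation at 37 °C.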

[18] = Cellular Toxicity (caspase-3) Mesangial (AID 660);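 note: combined caspase 3 and 7 activity read by Caspase-Glo luminescence; cells exposed to compound for 16 h before the caspase read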
Method in brief: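 Caspase 3/7 activation measured by Caspase-Glo 3/7 luminescence (20 min, room temperature) following 16 h exposure of mesangial cells (1000/well); AC50 from Hill-equation fit, normalized to DMSO and 100 uM tamoxifen.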

[19] = Cellular Toxicity (caspase-3) SK-N-SH (AID 661);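 note: cells exposed to compound for 16 hours; 0% = DMSO basal and 100% = 10 µM staurosporine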
Method in brief: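 Caspase 3/7 activation was read by luminogenic substrate cleavage after 16 hour treatment of SK-N-SH cells. Signal was scaled between DMSO and 10 uM staurosporine, and concentration-response data were fitted with the Hill equation for AC50.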

[20] = Cellular Toxicity (caspase-3) H-4-II-E (AID 663); details: Potency: caspase-3 activation;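 note: cells exposed to compound for 16 hr before readout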
Method in brief: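 Caspase 3/7 activation measured in H-4-II-E cells in complete culture medium after 16 hr treatment at 37 °C, using luciferase-coupled substrate readout; AC50 values come from Hill-equation fits of normalized concentration-response data.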

[21] = Cellular Toxicity (caspase-3) Hek293 (AID 664);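 note: cells exposed to compound for 16 h at 37 °C before readout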
Method in brief: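 Concentration-response qHTS: caspase 3/7 activation measured by luminescent aminoluciferin substrate cleavage after 16 h compound exposure of Hek 293 cells. AC50 from Hill equation, with DMSO as basal and 100 uM tamoxifen as 100%.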

[22] = Cellular Toxicity (caspase-3) N2a (AID 665);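 note: compound exposure lasted 16 h at 37 °C before readout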
Method in brief: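 Caspase-3/7 activation measured as luminescence from Caspase-Glo reagent (1 h, room temperature) after 16 h compound exposure of mouse N2a cells. AC50 values from Hill-equation concentration-response, scaled between DMSO and 10 uM staurosporine.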

CC12CCC(CC1=O)C2(C)C (configuration not stated)
inactive: Potency [1] > 92 µM | Potency [2] > 92 µM | Potency [3] > 92 µM | Potency [4] > 92 µM | Potency [5] > 92 µM | Potency [6] > 92 µM | Potency [7] | activity change, negative = cytotoxicity [8] -9.82% | Potency [9] | outcome [10] | Potency [11] | Potency [12] | activity change, negative = cytotoxicity [13] -5.29% | activity change, negative = cytotoxicity [14] -11.1% | caspase-3 activation [15] -3.1% | outcome [16] | outcome [17] | outcome [18] | outcome [19] | Potency [20] | outcome [21] | outcome [22]
